Bioassay records from PubChem BioAssay.
Only some compounds are listed: those with a hit (about 6% of all), similar ones and a draw of the others.
D3 antag: D3 dopamine receptor (human) antagonism. P35462. D3R cells, DiscoveRx beta-arrestin luminescence, antagonist mode; stronger effect = lower value. max response, negative = inhibition, %. hit rate 2.5% among 360,000. AID 652054; in the data active = max response below about -50%; inconclusive = no clear call, values can overlap the other calls; also: % is scaled to controls: 0 for no effect and ±100 for the full control effect
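Cells plated overnight at 1500 cells/well, then exposed to library compounds with dopamine controls for 90 minutes at 37 degrees C. DiscoveRx reagent added for 30–60 minutes at room temperature; luminescence read, quantitative HTS format.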
D1 potentiator: enhances dopamine response at the human D1 receptor | P21728 | HEK293 TREx D1 cells, calcium flux, dopamine EC20 potentiation | potentiation, % at 10 µM | hit rate 0.036% among 360,000; in the data active = potentiation above about 30%; also: 0% is about no effect
Target sequence (P21728 whole entry, looked up): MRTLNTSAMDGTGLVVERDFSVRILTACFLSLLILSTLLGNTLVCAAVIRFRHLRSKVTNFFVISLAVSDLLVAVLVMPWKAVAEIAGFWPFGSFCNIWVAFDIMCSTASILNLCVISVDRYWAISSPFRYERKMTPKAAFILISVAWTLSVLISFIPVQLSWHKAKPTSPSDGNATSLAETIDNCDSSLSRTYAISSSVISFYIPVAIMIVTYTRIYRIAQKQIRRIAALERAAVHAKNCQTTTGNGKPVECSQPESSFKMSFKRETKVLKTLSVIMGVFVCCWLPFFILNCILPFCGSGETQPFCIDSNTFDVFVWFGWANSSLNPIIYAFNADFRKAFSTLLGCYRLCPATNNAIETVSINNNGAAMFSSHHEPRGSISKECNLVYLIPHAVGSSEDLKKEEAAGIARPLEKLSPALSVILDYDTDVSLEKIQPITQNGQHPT
D1 antag: human D1 dopamine receptor antagonism. P21728. HEK293 TREx D1 cells, calcium flux, dopamine EC80; stronger effect = lower value. activity change, negative = inhibition, % at 10 µM. hit rate 3.2% among 360,000. AID 504652; in the data active = activity change below about -30%; also: % is scaled to controls: 0 for no effect and ±100 for the full control effect
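Antagonism measured as reduced calcium response to an EC80 dopamine addition following 180 s compound pre-read; cells were inducible HEK293 Trex D1 plated overnight at 30 C, read kinetically at 1 cycle/sec.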
DRD3 agonist: activates the human D3 dopamine receptor. AID 652048. max activation, %. D3R DiscoveRx beta-arrestin cells, luminescence, 90 min. hit rate 0.58% among 410,000; in the data active = max activation above about 30%; also: 0% is about no effect
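Agonist-mode cell screen: cells plated at 1500/well and incubated overnight at 37 °C, then exposed to library compounds for 90 min at 37 °C. Detection reagent was added for 30–60 min at room temperature, and luminescence was read.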
D1 ag: human D1 receptor agonism; P21728; hit rate 1% among 360,000; activation, % at 2 µM; HEK293 T-REx D1 cells, calcium flux, agonist mode; in the data active = activation above about 30%; also: 0% is about no effect
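Inducible HEK293 T-REx D1 cells, force-coupled to calcium signalling, were plated at 4000 cells/well with tetracycline and held overnight at 30 C. After no-wash calcium dye loading, compound-evoked calcium rise over 180 s flagged agonists.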
Starred values were filed as active, the others as inactive; ? = inconclusive; nt = no result given.

SMILES	D3 antag	D1 potentiator	D1 antag	DRD3 agonist	D1 ag
Cc1ccsc1/C=N/NC(=O)Cn1nc(C)c([N+](=O)[O-])c1C	-11	10	0	-5	3
O=c1ccc2cc(O)c(O)cc2o1	1	-4	-41*	6	2
Nc1c(Cl)cc(-c2[nH]c3cc(C(=O)NCCO)ccc3c(=O)c2O)cc1Cl	32	-4	12	35*	12
CCOC(=O)C1=C(COC(=O)CCOc2ccccc2C)NC(=O)NC1C (configuration not stated)	-65*	-8	4	-13	1
CCn1c(C)c(C2N3CC4(C)CN2CC(C)(C3)C4=O)c2ccccc21 (configuration not stated)	nt	0	4	0	2
COc1ccc(C(CNC(=O)c2ccc(S(=O)(=O)N3CC(C)CC(C)C3)cc2)N(C)C)cc1 (configuration not stated)	-63*	nt	nt	-42	nt
COc1cccc(C2C(C(=O)Nc3ccc(Cl)cc3)=C(C)Nc3c(C(=O)Nc4ccccc4)cnn32)c1OC (configuration not stated)	nt	-1	-9	-3	4
Cc1cc(C)cc(OCC(=O)Nc2nc3c(s2)CC(C(C)(C)C)CC3)c1 (configuration not stated)	nt	-1	-75*	-10	8
CC(=O)N(C1CC(C)C(C#N)(C#N)C1(C#N)C#N)N(C)C (configuration not stated)	-71*	5	4	-18	3
N#CCC(=O)NN	nt	nt	nt	-10	nt
CC(C)(C)C(=O)NC(=S)NNC(=O)C(c1ccccc1)c1ccccc1	-27	34*	24	-18	350*
CCN1CCN(c2cc(C)c3cc(NC(=O)c4ccncc4)ccc3n2)CC1	-13	-2	2	-6	2
COC(=O)c1ccc(CN(c2ccc(OC)cc2)S(=O)(=O)c2ccccc2)cc1	-3	nt	nt	-6	nt
COC(=O)c1cc(S(=O)(=O)NCC2CCN(Cc3ccc(F)cc3)CC2)c[nH]1	-12	-6	6	-11	-1
COc1ccc2ccccc2c1/C=N/NC(=S)NCCN1CCOCC1	-11	2	1	-4	1
CCOc1ccccc1CN1CCC(Oc2cccc(C(=O)NCCOC)c2)CC1	-19	-8	-48*	-13	3
CCNS(=O)(=O)c1ccc(CCC(=O)N2CCCC2)cc1	-10	1	9	1	0
O=C(Nc1cccc([N+](=O)[O-])c1)Nc1cccs1	-10	-12	-35*	-4	24
COC/C=C/C1=CC2=CC(=O)C(C)(OC(=O)c3cnc4ccccc4n3)C(=O)C2=CN1Cc1ccc(OC)cc1 (configuration not stated)	-20	0	5	-16	4
CCC(C)[C@H]1COCCS(=O)(=O)N1Cc1ccccc1F (some centres not stated)	-1	-2	2	-14	1
CCN1CCc2c(sc(-n3cccc3)c2C(CCC(C)C)NC(=O)NCCC(=O)OC)C1 (configuration not stated)	nt	1	-5	-18	13
O=S(=O)(Cc1ccc(Cl)cc1)NCc1ccc2c(c1)OCO2	-15	-2	-36*	4	5
CCCOC(=O)C1[C@H]2C(=O)N(C(C)c3ccc(OC)cc3)C[C@]23C=C[C@H]1O3 (some centres not stated)	17	-1	4	4	1
Cc1ccc(OCCCn2c(-c3ccc(Cl)cc3)nc3ccccc3c2=O)c(C)c1	nt	-1	-13	-7	3
CCCNC(=O)c1ccc2c(=O)c(O)c(-c3cccc(Br)c3)[nH]c2c1	0	-8	-36*	3	6
SMILES	D3 antag	D1 potentiator	D1 antag	DRD3 agonist	D1 ag
CN(c1ccc(C(=O)Nc2ccccc2C(=O)N2CCCC2)cc1)S(C)(=O)=O	0	-7	-31*	-12	1
Cc1cc(C)cc(-n2c(SCC(=O)NCc3ccc4c(c3)OCO4)nc3ccccc3c2=O)c1	2	-13	-37*	1	4
COc1cccc(CN2CCN(Cc3cc(OC)c(OC)c(OC)c3)CC2)c1OC	-22	-6	-18	-8	6
Cc1ccccc1NC(=O)Nc1cccs1	0	-4	-36*	0	12
C=CCC(C(=O)NC(C)c1ccccc1)C(=O)NC(C)c1ccccc1 (configuration not stated)	-29	7	-18	-8	32*
O=C(Cn1ncn2c(cc3cc(F)ccc32)c1=O)NC1CCCCC1	nt	-4	-15	6	2
CC(C)c1cnc2c(c1SCC(=O)Nc1cccc([N+](=O)[O-])c1)c(=O)n(C)c(=O)n2C	nt	2	7	-8	-1
